Test results: PubChem BioAssay
Activity calls are given as the source filed them. Unless noted, no rule for the calls is given here.

Legend:
[1] = A549 cell viability effects, profiling panel, calcein-AM fluorescence, 48 h, basal (AID 1162); settings: higher = more signal; also: test concentration not given here
[2] = adipocyte viability effects, profiling panel, cell-based, 3T3-L1 adipocytes, calcein-AM fluorescence, 48 h, basal (AID 1163); settings: 3T3-L1 adipocytes viability, higher = more signal; also: test concentration not given here
[3] = HepG2 cell viability effects, profiling panel, calcein-AM fluorescence, 48 h, basal (AID 1164); settings: higher = more signal; also: test concentration not given here
[4] = MM1S cell viability effects, profiling panel, calcein-AM fluorescence, 48 h, basal (AID 1165); settings: higher = more signal;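 also: viability of MM1S multiple myeloma cells under basal unstimulated conditions; test concentration not given here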
[5] = basal RPMI8226 viability, no added stimulus, profiling panel, cell-based, calcein-AM fluorescence, 48 h, PK04 Diversity Set (AID 1166); settings: RPMI8226 myeloma viability, higher = more signal;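 also: cells grown under basal conditions without added stimulus; test concentration not given here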
[6] = basal HepG2 mitochondrial membrane potential changes, profiling panel, cell-based, JC-1 fluorescence, 24 h, 100 nL compound (AID 1167); settings: higher = more signal; also: test concentration not given here
[7] = basal 3T3-L1 adipocyte mitochondrial potential changes, profiling panel, cell-based, JC-1 fluorescence, 3T3-L1 adipocytes, 24 h, 100 nL compound (AID 1168); settings: JC-1 mitochondrial fluorescence, higher = more signal, called active from +8 up or from −8 down; also: test concentration not given here
[8] = basal RPMI8226 mitochondrial membrane potential changes, profiling panel, cell-based, JC-1 fluorescence, 24 h, 100 nL compound (AID 1169); settings: RPMI8226 myeloma, JC-1 mitochondrial potential fluorescence, higher = more signal; also: test concentration not given here
[9] = basal MM1S mitochondrial membrane potential changes, profiling panel, cell-based, JC-1 fluorescence, 24 h, 100 nL compound (AID 1170); settings: higher = more signal; also: test concentration not given here
[10] = A549 lung cancer cell viability effects, profiling panel, resazurin fluorescence, 24 h, PK04 Diversity Set (AID 1171); settings: higher = more signal, called active from +8 up or from −8 down; also: test concentration not given here
[11] = HepG2 liver cancer cell viability effects, profiling panel, resazurin fluorescence, 24 h, PK04 Diversity Set (AID 1172); settings: higher = more signal; also: test concentration not given here
[12] = basal S. cerevisiae growth modulation, no modifier, primary screen, OD600, strain BY4716, 24 h, basal condition (AID 1173); settings: OD600, 24 h, higher = more signal, called active from +8 up or from −8 down
[13] = MM1S myeloma cell viability, profiling panel, resazurin fluorescence, basal, 24 h, PK04 Diversity Set (AID 1174); settings: higher = more signal, called active from +8 up or from −8 down;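 also: MM1S multiple myeloma cell line; test concentration not given here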
[14] = target: Dihydroorotate dehydrogenase (quinone), mitochondrial (Plasmodium falciparum (isolate 3D7)) (UniProt Q08210); assay: PfDHODH enzyme inhibitors, primary screen, biochemical, C-terminal His tag, absorbance 600 nm (AID 1175); settings: DCIP absorbance 600 nm, higher = more signal, called active from +8 up or from −8 down;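 also: recombinant parasite enzyme with a five histidine tag at its C terminus; test concentration not given here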
[15] = P. aeruginosa biofilm formation inhibitors, primary screen, strain PAO1, LB-PBS medium, absorbance 600 nm (AID 1176); also: test concentration not given here; settings: P. aeruginosa PAO1 growth/biofilm, A600, 12 h; higher = more signal
[16] = S. cerevisiae RM11-1a growth modifiers, primary screen, strain RM11-1a, OD600, basal, 24 h (AID 1177); settings: OD600, 24 h, higher = more signal, called active from +8 up or from −8 down;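 also: cultures grown under basal conditions with no added stressor; test concentration not given here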
[17] = E. coli acrAB mutant growth effects, primary screen, E. coli filamentation inducers, strain DRC39, OD650, 24 h (AID 1178); settings: higher = more signal, called active from +8 up or from −8 down;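 also: growth measured as culture turbidity by optical density at 650 nm; test concentration not given here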
[18] = E. coli acrAB mutant growth effects, primary screen, E. coli filamentation inducers, strain DRC39, OD650, 48 h (AID 1179);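 also: screen aims at cell division blockers that make cells filament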; settings: E. coli DRC39 delta-acrAB growth, higher = more signal, called active from +8 up or from −8 down
[19] = RPMI8226 myeloma cell viability, profiling panel, resazurin fluorescence, basal, 24 h, PK04 Diversity Set (AID 1180); settings: higher = more signal;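 also: RPMI8826 multiple myeloma cell line at 5000 cells per well; test concentration not given here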
[20] = target: E3 ubiquitin-protein ligase XIAP (Homo sapiens) (UniProt P98170); assay: XIAP binders, primary screen, biophysical, small-molecule microarray, fluorescence 635 nm (AID 1181); settings: small-molecule microarray binding, higher = more signal;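 also: score merges 667 nm emission and signal to noise over triplicate slides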
Sequence of E3 ubiquitin-protein ligase XIAP (Homo sapiens) (P98170 whole entry, looked up): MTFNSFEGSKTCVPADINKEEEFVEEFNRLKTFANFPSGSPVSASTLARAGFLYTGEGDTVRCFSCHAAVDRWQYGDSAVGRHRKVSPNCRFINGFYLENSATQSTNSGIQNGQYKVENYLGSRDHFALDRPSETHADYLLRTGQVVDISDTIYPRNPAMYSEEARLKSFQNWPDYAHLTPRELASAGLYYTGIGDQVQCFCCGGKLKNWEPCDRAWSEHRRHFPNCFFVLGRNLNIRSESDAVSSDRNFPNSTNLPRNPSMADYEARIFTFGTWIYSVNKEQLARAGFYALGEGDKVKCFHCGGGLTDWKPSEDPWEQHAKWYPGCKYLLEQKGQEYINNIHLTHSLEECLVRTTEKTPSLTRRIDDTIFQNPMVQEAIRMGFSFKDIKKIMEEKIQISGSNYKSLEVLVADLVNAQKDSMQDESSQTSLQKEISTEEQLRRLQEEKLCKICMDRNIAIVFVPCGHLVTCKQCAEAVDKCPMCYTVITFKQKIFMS

Sequence of Dihydroorotate dehydrogenase (quinone), mitochondrial (Plasmodium falciparum (isolate 3D7)) (Q08210 whole entry, looked up): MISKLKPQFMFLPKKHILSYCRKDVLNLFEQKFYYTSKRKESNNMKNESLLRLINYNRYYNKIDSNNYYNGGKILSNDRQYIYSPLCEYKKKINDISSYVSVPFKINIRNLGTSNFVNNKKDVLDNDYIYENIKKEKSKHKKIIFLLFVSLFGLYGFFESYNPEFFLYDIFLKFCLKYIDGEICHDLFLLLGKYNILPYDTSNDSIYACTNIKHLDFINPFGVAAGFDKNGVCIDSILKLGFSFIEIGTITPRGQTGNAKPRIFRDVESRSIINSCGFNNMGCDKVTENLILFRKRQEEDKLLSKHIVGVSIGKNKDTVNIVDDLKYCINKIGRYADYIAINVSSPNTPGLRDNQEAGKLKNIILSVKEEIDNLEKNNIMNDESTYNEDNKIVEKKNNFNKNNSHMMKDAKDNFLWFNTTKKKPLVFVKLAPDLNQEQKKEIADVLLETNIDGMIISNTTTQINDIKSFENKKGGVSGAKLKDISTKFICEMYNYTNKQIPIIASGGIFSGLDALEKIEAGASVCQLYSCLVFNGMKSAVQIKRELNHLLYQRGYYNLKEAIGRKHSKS

C=CC1c2cc(O)c(OC)cc2CCN1Cc1sc2ccccc2c1Cl (stereo not given)
z-score [1]: -4.28
z-score [2]: 0.155
z-score [3]: -4.42
z-score [4]: -3.24
z-score [5]: -4.45
z-score [6]: -3.08
z-score [7]: -0.224 (inactive)
z-score [8]: -0.811
z-score [9]: -0.358
z-score [10]: -0.784 (inactive)
z-score [11]: -0.62
z-score [12]: -18.3 (active)
z-score [13]: -0.467 (inactive)
composite z-score [14]: -1.04 (inactive)
z-score [15]: -0.227 (inactive)
z-score [16]: -3.6 (inactive)
z-score [17]: 0.243 (inactive)
z-score [18]: -0.404 (inactive)
z-score [19]: -0.802
composite z-score [20]: 0.265

CN(C)CCCNC(=O)[C@@]1(c2ccc([N+](=O)[O-])cc2)CC(=O)N(CC23CC4CC(CC(C4)C2)C3)[C@@H]1c1ccc(CO)cc1
z-score [1]: -3.74
z-score [2]: 0.0309
z-score [3]: -5.05
z-score [4]: -3.8
z-score [5]: -4.03
z-score [6]: -1.58
z-score [7]: 0.303 (inactive)
z-score [8]: -1.04
z-score [9]: -2.33
z-score [10]: -4.78 (inactive)
z-score [11]: -6.19
z-score [12]: -16.2 (active)
z-score [13]: -8.92 (active)
composite z-score [14]: 0.687 (inactive)
z-score [15]: 0.472 (inactive)
z-score [16]: -8.93 (active)
z-score [17]: 0.325 (inactive)
z-score [18]: -2.4 (inactive)
z-score [19]: -6.48
composite z-score [20]: 0.0896

COc1ccc([Si](C)(C)[C@H]2[C@H](CCn3cc([C@H](O)c4ccccc4)nn3)O[C@@]3(C(=O)N(Cc4ccc(N5CCOC5=O)cc4)c4ccccc43)[C@@H]2C)cc1
z-score [1]: 1.33
z-score [2]: 0.805
z-score [3]: 1.15
z-score [4]: -1.45
z-score [5]: 0.142
z-score [6]: 0.858
z-score [7]: 0.174 (inactive)
z-score [8]: 0.157
z-score [9]: 0.113
z-score [10]: -0.265 (inactive)
z-score [11]: -0.27
z-score [12]: 0.574 (inactive)
z-score [13]: -0.412 (inactive)
composite z-score [14]: 0.624 (inactive)
z-score [15]: 1.04 (inactive)
z-score [16]: 2.18 (inactive)
z-score [17]: 0.205 (inactive)
z-score [18]: 0.139 (inactive)
z-score [19]: 0.129
composite z-score [20]: -0.171

C=C(CCCC)/C(=C/C[C@@H](OC(=O)c1ccncc1)c1cccc(OCCO)c1)c1cnc2ccccc2c1
z-score [1]: -0.021
z-score [2]: 1.14
z-score [3]: -0.681
z-score [4]: -2.65
z-score [5]: -1.5
z-score [6]: 1.99
z-score [7]: -0.891 (inactive)
z-score [8]: -0.497
z-score [9]: 0.117
z-score [10]: 0.586 (inactive)
z-score [11]: 0.0976
z-score [12]: -1.17 (inactive)
z-score [13]: -0.369 (inactive)
composite z-score [14]: -2.5 (inactive)
z-score [15]: 2.24 (inactive)
z-score [16]: 0.264 (inactive)
z-score [17]: 0.879 (inactive)
z-score [18]: 0.357 (inactive)
z-score [19]: 0.0765
composite z-score [20]: -0.0261

C=C(/C(=C/C[C@@H](OC(=O)c1ccncc1)c1ccc(OCCO)cc1)c1cc(C(=O)OC)ccc1OC)C(C)C
z-score [1]: -0.738
z-score [2]: 0.61
z-score [3]: 0.391
z-score [4]: -0.166
z-score [5]: 0.687
z-score [6]: 2.81
z-score [7]: 0.436 (inactive)
z-score [8]: -0.177
z-score [9]: -0.744
z-score [10]: 1.4 (inactive)
z-score [11]: 1.54
z-score [12]: 0.542 (inactive)
z-score [13]: 0.288 (inactive)
composite z-score [14]: -0.444 (inactive)
z-score [15]: 0.224 (inactive)
z-score [16]: -0.0338 (inactive)
z-score [17]: 0.945 (inactive)
z-score [18]: 0.52 (inactive)
z-score [19]: 0.352
composite z-score [20]: -0.0916

C=C(COC)/C(=C/C[C@@H](OC(=O)c1ccncc1)c1ccc(CO)o1)c1cnc2ccccc2c1
z-score [1]: -0.308
z-score [2]: 0.513
z-score [3]: -0.607
z-score [4]: -0.164
z-score [5]: 0.575
z-score [6]: -0.65
z-score [7]: 0.654 (inactive)
z-score [8]: 0.0268
z-score [9]: -0.151
z-score [10]: 0.331 (inactive)
z-score [11]: 0.7
z-score [12]: 0.705 (inactive)
z-score [13]: 0.372 (inactive)
composite z-score [14]: -7.93 (inactive)
z-score [15]: 0.379 (inactive)
z-score [16]: 1.2 (inactive)
z-score [17]: 0.16 (inactive)
z-score [18]: 0.0648 (inactive)
z-score [19]: 0.235
composite z-score [20]: 0.641

COCCCNC(=O)[C@@]1(Sc2ccc(C)cc2)CC(=O)N(C2Cc3ccccc3C2)[C@@H]1c1ccc(CO)cc1I
z-score [1]: -0.126
z-score [2]: -0.175
z-score [3]: -0.65
z-score [4]: -2.45
z-score [5]: -2.27
z-score [6]: -0.188
z-score [7]: -0.0568 (inactive)
z-score [8]: -0.294
z-score [9]: -1.34
z-score [10]: -0.3 (inactive)
z-score [11]: -0.0076
z-score [12]: -2.87 (inactive)
z-score [13]: -2.79 (inactive)
composite z-score [14]: -0.591 (inactive)
z-score [15]: 0.196 (inactive)
z-score [16]: -0.429 (inactive)
z-score [17]: -0.0635 (inactive)
z-score [18]: 0.0605 (inactive)
z-score [19]: -2.31
composite z-score [20]: 0.108
